# Experimental data: PubChem BioAssay (NCI)
# About 79,000 compounds went through this panel and 15% of them were active in at least one assay; those are over-represented in the sample as a whole. A number with no mark means an inactive call. Calls of active or inactive are those of the source. Cut-off read from the data, not from the text of the source: active = growth inhibition above about 70%; inactive = the rest.
# Tests used:
# [1] = NCI Yeast Anticancer Drug Screen. Data for the rad50 strain (AID 155);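 note: 0% = growth of vehicle-only cultures of the same strain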; conditions: S. cerevisiae rad50 strain growth inhibition, hits give high values
# How it was run: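 Readout: growth inhibition relative to vehicle-treated cultures. Compound exposure was carried out in a genetically defined yeast strain deficient in DNA damage repair.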
# [2] = NCI Yeast Anticancer Drug Screen. Data for the mec2-1 strain (AID 157); conditions: S. cerevisiae mec2-1 strain, hits give high values
# How it was run: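 Strain: mec2-1 (DNA repair/cell cycle alteration). Compound exposure, then growth measured; inhibition expressed relative to vehicle.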
# [3] = NCI Yeast Anticancer Drug Screen. Data for the sgs1 mgt1 strain (AID 161);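 note: 0% = growth of cultures given vehicle only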; conditions: S. cerevisiae sgs1 mgt1 strain, hits give high values
# How it was run: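 Read-out: growth inhibition vs vehicle controls. Cells: mutant yeast strain deficient in DNA damage repair.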
# [4] = NCI Yeast Anticancer Drug Screen. Data for the mlh1 rad18 strain (AID 175); conditions: S. cerevisiae mlh1 rad18 strain growth inhibition, hits give high values
# How it was run: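 Read-out is yeast growth inhibition, calculated against vehicle-only controls. The compound was applied to a strain engineered with DNA damage repair alterations.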
# [5] = NCI Yeast Anticancer Drug Screen. Data for the wt1 strain (AID 149);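 note: 0% = growth of vehicle-treated wt1 cultures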; conditions: S. cerevisiae wt1 strain (SPY 50644) growth inhibition, hits give high values
# How it was run: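 Growth inhibition read against vehicle controls after compound exposure of the wt1 yeast strain.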
# [6] = NCI Yeast Anticancer Drug Screen. Data for the rad50EPP+ strain (AID 151);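 note: 0% = growth of vehicle-treated control cultures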; conditions: S. cerevisiae rad50 mutant strain, hits give high values
# How it was run: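 Compounds were applied to the rad50EPP+ yeast strain, which bears a defined DNA repair alteration, and growth inhibition was determined relative to vehicle-treated cultures.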
# [7] = NCI Yeast Anticancer Drug Screen. Data for the rad14 strain (AID 159);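 note: 0% = growth of vehicle-treated control cultures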; conditions: S. cerevisiae rad14 strain growth inhibition, hits give high values
# How it was run: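 Growth inhibition vs vehicle controls; genetically altered yeast strain (DNA damage repair defect) treated with test compounds.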
# [8] = NCI Yeast Anticancer Drug Screen. Data for the CLN2oe strain (AID 163);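 note: 0% = growth of vehicle-only control cultures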; conditions: S. cerevisiae CLN2oe strain, hits give high values
# How it was run: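 Growth of a genetically modified yeast strain is measured after compound exposure and compared with cultures given vehicle alone.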
# [9] = NCI Yeast Anticancer Drug Screen. Data for the cln2 rad14 strain (AID 165);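 note: 0% = growth equal to vehicle treated cultures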; conditions: S. cerevisiae cln2 rad14 strain, hits give high values
# How it was run: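 Compounds are applied to the cln2 rad14 yeast strain, and growth is then compared with that of vehicle-treated cultures to give inhibition.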
# [10] = NCI Yeast Anticancer Drug Screen. Data for the bub3 strain (AID 167); conditions: S. cerevisiae bub3 mutant strain, hits give high values
# How it was run: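 Readout: yeast growth inhibition, expressed relative to vehicle-only wells. The test organism is a mutant strain from a panel with lesions in DNA repair or checkpoint genes.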
# [11] = NCI Yeast Anticancer Drug Screen. Data for the sgs1 strain (AID 173);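 note: 0% = growth of vehicle-only control cultures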; conditions: S. cerevisiae sgs1 mutant, hits give high values
# How it was run: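 Growth of a yeast strain bearing a defined genetic alteration is measured after compound treatment. Inhibition is expressed relative to vehicle-only controls.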
# [12] = NCI Yeast Anticancer Drug Screen. Data for the rad18 strain (AID 177); conditions: S. cerevisiae rad18 mutant growth inhibition, hits give high values
# How it was run: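 Growth of the mutant yeast strain after compound exposure, normalised to vehicle-only cultures.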
# [13] = NCI Yeast Anticancer Drug Screen. Data for the mgt1 strain (AID 153); conditions: S. cerevisiae mgt1 mutant growth inhibition, hits give high values
# How it was run: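 Strain: mgt1 yeast, one of a set carrying defined DNA damage repair or cell cycle control alterations. Compound-treated growth compared with vehicle.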
# [14] = NCI Yeast Anticancer Drug Screen. Data for the wt2 strain (AID 169);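 note: 0% = growth of vehicle-treated yeast cultures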; conditions: S. cerevisiae wt2 strain growth inhibition, hits give high values
# How it was run: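 This strain belongs to a panel of yeast strains with defined genetic alterations in DNA damage repair or cell cycle control. Compounds are applied, and growth inhibition is measured against vehicle-treated cultures.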
# [15] = NCI Yeast Anticancer Drug Screen. Data for the mlh1 strain (AID 171);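 note: 0% = growth of vehicle-treated control cultures of the same strain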; conditions: S. cerevisiae mlh1 strain growth inhibition, hits give high values
# How it was run: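 Growth of the mutant yeast strain after compound exposure, expressed as inhibition relative to vehicle-only controls.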
# [16] = at 5.0 µM (retest, dose inferred, filed as 0.5)
# [17] = at 50.0 µM (retest, dose inferred, filed as 5.0)
compound,measurement,setting,value
CC(=O)[O-].O=C([CH-]C(=O)c1ccccc1)c1ccccc1.O=C([CH-]C(=O)c1ccccc1)c1ccccc1.[Sm+3],growth inhibition,[1]; at 1.2 µM,9%
same,growth inhibition,[1]; at 3.7 µM,-5%
same,growth inhibition,[1]; [16],55%
same,growth inhibition,[1]; at 11.0 µM,79% (active)
same,growth inhibition,[1]; at 33.0 µM,96% (active)
same,growth inhibition,[1]; [17],55%
same,growth inhibition,[1]; at 50.0 µM,90.8% (active)
same,growth inhibition,[1]; at 100.0 µM,98% (active)
same,growth inhibition,[2]; at 1.2 µM,-2%
same,growth inhibition,[2]; at 3.7 µM,5%
same,growth inhibition,[2]; [16],42%
same,growth inhibition,[2]; at 11.0 µM,47%
same,growth inhibition,[2]; at 33.0 µM,97% (active)
same,growth inhibition,[2]; [17],42%
same,growth inhibition,[2]; at 50.0 µM,93% (active)
same,growth inhibition,[2]; at 100.0 µM,98% (active)
same,growth inhibition,[3]; [16],50%
same,growth inhibition,[3]; [17],50%
same,growth inhibition,[3]; at 50.0 µM,92.8% (active)
same,growth inhibition,[4]; [16],44%
same,growth inhibition,[4]; [17],44%
same,growth inhibition,[4]; at 50.0 µM,90.2% (active)
Nc1nc(N)c(-c2ccc(Cl)c(Cl)c2)c(CP(Cl)(Cl)(Cl)Br)n1,growth inhibition,[5]; at 1.2 µM,9%
same,growth inhibition,[5]; at 3.7 µM,16%
same,growth inhibition,[5]; at 11.0 µM,45%
same,growth inhibition,[5]; at 33.0 µM,55%
same,growth inhibition,[5]; at 100.0 µM,48%
same,growth inhibition,[6]; at 1.2 µM,-2%
same,growth inhibition,[6]; at 3.7 µM,4%
same,growth inhibition,[6]; at 11.0 µM,20%
same,growth inhibition,[6]; at 33.0 µM,33%
same,growth inhibition,[6]; at 100.0 µM,48%
same,growth inhibition,[1]; at 1.2 µM,9%
same,growth inhibition,[1]; at 3.7 µM,46%
same,growth inhibition,[1]; [16],53%
same,growth inhibition,[1]; at 11.0 µM,69%
same,growth inhibition,[1]; at 33.0 µM,76% (active)
same,growth inhibition,[1]; [17],80% (active)
same,growth inhibition,[1]; at 50.0 µM,62%
same,growth inhibition,[1]; at 100.0 µM,59%
same,growth inhibition,[2]; at 1.2 µM,4%
same,growth inhibition,[2]; at 3.7 µM,7%
same,growth inhibition,[2]; [16],39%
same,growth inhibition,[2]; at 11.0 µM,13%
same,growth inhibition,[2]; at 33.0 µM,38%
same,growth inhibition,[2]; [17],78% (active)
same,growth inhibition,[2]; at 50.0 µM,42.4%
same,growth inhibition,[2]; at 100.0 µM,27%
same,growth inhibition,[7]; at 1.2 µM,6%
same,growth inhibition,[7]; at 3.7 µM,8%
same,growth inhibition,[7]; at 11.0 µM,27%
same,growth inhibition,[7]; at 33.0 µM,37%
same,growth inhibition,[7]; at 100.0 µM,54%
same,growth inhibition,[3]; [16],30%
same,growth inhibition,[3]; [17],82% (active)
same,growth inhibition,[3]; at 50.0 µM,63.6%
same,growth inhibition,[8]; at 1.2 µM,-2%
same,growth inhibition,[8]; at 3.7 µM,-6%
same,growth inhibition,[8]; at 11.0 µM,-9%
same,growth inhibition,[8]; at 33.0 µM,-2%
same,growth inhibition,[8]; at 100.0 µM,10%
same,growth inhibition,[9]; [16],0%
same,growth inhibition,[9]; [17],22%
same,growth inhibition,[9]; at 50.0 µM,9.75%
same,growth inhibition,[10]; at 1.2 µM,10%
same,growth inhibition,[10]; at 3.7 µM,23%
same,growth inhibition,[10]; [16],45%
same,growth inhibition,[10]; at 11.0 µM,42%
same,growth inhibition,[10]; at 33.0 µM,56%
same,growth inhibition,[10]; [17],78% (active)
same,growth inhibition,[10]; at 50.0 µM,51.4%
same,growth inhibition,[10]; at 100.0 µM,55%
same,growth inhibition,[11]; at 1.2 µM,-1%
same,growth inhibition,[11]; at 3.7 µM,6%
same,growth inhibition,[11]; at 11.0 µM,49%
same,growth inhibition,[11]; at 33.0 µM,74% (active)
same,growth inhibition,[11]; at 100.0 µM,92% (active)
same,growth inhibition,[4]; [16],64%
same,growth inhibition,[4]; [17],88% (active)
same,growth inhibition,[4]; at 50.0 µM,58.4%
same,growth inhibition,[12]; at 1.2 µM,13%
same,growth inhibition,[12]; at 3.7 µM,45%
same,growth inhibition,[12]; at 11.0 µM,75% (active)
same,growth inhibition,[12]; at 33.0 µM,79% (active)
same,growth inhibition,[12]; at 100.0 µM,74% (active)
CC(O)([CH2][Hg][Cl])C(O)[CH2][Hg][Cl] (stereo not drawn),growth inhibition,[1]; [16],98% (active)
same,growth inhibition,[1]; [17],99% (active)
same,growth inhibition,[1]; at 50.0 µM,99.2% (active)
same,growth inhibition,[2]; [16],99% (active)
same,growth inhibition,[2]; [17],100% (active)
same,growth inhibition,[2]; at 50.0 µM,99.5% (active)
same,growth inhibition,[3]; [16],98% (active)
same,growth inhibition,[3]; [17],99% (active)
same,growth inhibition,[3]; at 50.0 µM,99.3% (active)
same,growth inhibition,[9]; [16],98% (active)
same,growth inhibition,[9]; [17],99% (active)
same,growth inhibition,[9]; at 50.0 µM,97.7% (active)
same,growth inhibition,[10]; [16],99% (active)
same,growth inhibition,[10]; [17],99% (active)
same,growth inhibition,[10]; at 50.0 µM,99.4% (active)
CCOC(=O)C1C2c3ccccc3C(c3ccccc32)C1C(=O)OCC (stereo not drawn),growth inhibition,[5]; at 1.2 µM,-1%
same,growth inhibition,[5]; at 3.7 µM,-2%
same,growth inhibition,[5]; at 11.0 µM,-1%
same,growth inhibition,[5]; at 33.0 µM,2%
same,growth inhibition,[5]; at 100.0 µM,79% (active)
same,growth inhibition,[13]; at 1.2 µM,-1%
same,growth inhibition,[13]; at 3.7 µM,1%
same,growth inhibition,[13]; at 11.0 µM,4%
same,growth inhibition,[13]; at 33.0 µM,7%
same,growth inhibition,[13]; at 100.0 µM,93% (active)
same,growth inhibition,[1]; at 1.2 µM,3%
same,growth inhibition,[1]; at 3.7 µM,3%
same,growth inhibition,[1]; [16],13%
same,growth inhibition,[1]; at 11.0 µM,8%
same,growth inhibition,[1]; at 33.0 µM,15%
same,growth inhibition,[1]; [17],77% (active)
same,growth inhibition,[1]; at 50.0 µM,17.3%
same,growth inhibition,[1]; at 100.0 µM,91% (active)
same,growth inhibition,[2]; at 1.2 µM,-1%
same,growth inhibition,[2]; at 3.7 µM,1%
same,growth inhibition,[2]; [16],-8%
same,growth inhibition,[2]; at 11.0 µM,3%
same,growth inhibition,[2]; at 33.0 µM,6%
same,growth inhibition,[2]; [17],1%
same,growth inhibition,[2]; at 50.0 µM,74.7% (active)
same,growth inhibition,[2]; at 100.0 µM,89% (active)
same,growth inhibition,[3]; [16],2%
same,growth inhibition,[3]; [17],89% (active)
same,growth inhibition,[3]; at 50.0 µM,80.2% (active)
same,growth inhibition,[8]; at 1.2 µM,7%
same,growth inhibition,[8]; at 3.7 µM,7%
same,growth inhibition,[8]; at 11.0 µM,19%
same,growth inhibition,[8]; at 33.0 µM,30%
same,growth inhibition,[8]; at 100.0 µM,93% (active)
same,growth inhibition,[9]; [16],-4%
same,growth inhibition,[9]; [17],28%
same,growth inhibition,[9]; at 50.0 µM,56.7%
same,growth inhibition,[10]; at 1.2 µM,0%
same,growth inhibition,[10]; at 3.7 µM,8%
same,growth inhibition,[10]; [16],18%
same,growth inhibition,[10]; at 11.0 µM,11%
same,growth inhibition,[10]; at 33.0 µM,17%
same,growth inhibition,[10]; [17],60%
same,growth inhibition,[10]; at 50.0 µM,49%
same,growth inhibition,[10]; at 100.0 µM,76% (active)
same,growth inhibition,[14]; at 1.2 µM,-12%
same,growth inhibition,[14]; at 3.7 µM,-11%
same,growth inhibition,[14]; at 11.0 µM,7%
same,growth inhibition,[14]; at 33.0 µM,6%
same,growth inhibition,[14]; at 100.0 µM,95% (active)
same,growth inhibition,[15]; at 1.2 µM,-1%
same,growth inhibition,[15]; at 3.7 µM,6%
same,growth inhibition,[15]; at 11.0 µM,7%
same,growth inhibition,[15]; at 33.0 µM,16%
same,growth inhibition,[15]; at 100.0 µM,86% (active)
same,growth inhibition,[11]; at 1.2 µM,-9%
same,growth inhibition,[11]; at 3.7 µM,-19%
same,growth inhibition,[11]; at 11.0 µM,12%
same,growth inhibition,[11]; at 33.0 µM,19%
same,growth inhibition,[11]; at 100.0 µM,97% (active)
same,growth inhibition,[4]; [16],16%
same,growth inhibition,[4]; [17],87% (active)
same,growth inhibition,[4]; at 50.0 µM,53.1%
same,growth inhibition,[12]; at 1.2 µM,1%
same,growth inhibition,[12]; at 3.7 µM,8%
same,growth inhibition,[12]; at 11.0 µM,9%
same,growth inhibition,[12]; at 33.0 µM,11%
same,growth inhibition,[12]; at 100.0 µM,91% (active)
